PubChem BioAssay AID1159580 (chemical genetic matrix, 2015)
The campaign covered roughly 5,500 compounds. About 2,000 (36%) were called active. Another 18% or so got no clear call; they are omitted. Rule as the data show it: active = normalized growth mostly below about 0.91 (no sharp cut-off); inconclusive = no clear call, values can overlap the other calls; inactive = mostly above about 0.92. Some of the results follow.

Assay: chemical genetic growth profiling, strain panel (AID 1159580);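 also: tested at 20 µM; growth read once vehicle control cultures reached saturation at 30 °C; 1 = growth at the plate median or of vehicle wells; lower values mean less growth of the strain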
Settings: S. cerevisiae deletion strains, growth OD

Measured: normalized growth

COC1C(O)C(C)OC(O[C@H]2CC[C@]3(C=O)C4C(CC[C@]3(O)C2)[C@@]2(O)CC[C@H](C3=CC(=O)OC3)[C@@]2(C)C[C@H]4O)C1O (stereo not given in full)
inactive: locus YHR030C, strain SLT2, active compounds read low 1.07 | locus YHR079C, strain IRE1, active compounds read low 1.08 | locus YJL095W, strain BCK1, active compounds read low 1.04 | locus YJR066W, strain TOR1, active compounds read low 0.979 | locus YLR113W, strain HOG1, active compounds read low 0.968 | locus YNL183C, strain NPR1, active compounds read low 0.988 | locus YOR231W, strain MKK1, active compounds read low 1.01 | locus YPL256C, strain CLN2, active compounds read low 1.12

COC1CC(OC2CCC3(C)C(CCC4C3CCC3(C)C(C5=CC(=O)OC5)C(OC(C)=O)CC43O)C2)OC(C)C1O (stereo not given)
inactive: locus YAL021C, strain ccr4, active compounds read low 0.998 | locus YAL026C, strain drs2, active compounds read low 1.02 | locus YAL030W, strain snc1, active compounds read low 1.01 | locus YBL061C, strain skt5, active compounds read low 1.02 | locus YBR009C, strain hhf1, active compounds read low 1.02 | locus YBR023C, strain chs3, active compounds read low 1.02 | locus YBR171W, strain sec66, active compounds read low 1.03 | locus YBR231C, strain swc5, active compounds read low 1.02 | locus YBR279W, strain paf1, active compounds read low 1.01 | locus YCL011C, strain gbp2, active compounds read low 1.02 | locus YCL016C, strain dcc1, active compounds read low 1.01 | locus YCL061C, strain MRC1, active compounds read low 1.02 | locus YCL069W, strain vba3, active compounds read low 1.02 | locus YCR088W, strain abp1, active compounds read low 1.02 | locus YDL005C, strain med2, active compounds read low 1.03 | locus YDL040C, strain nat1, active compounds read low 1.01 | locus YDR001C, strain nth1, active compounds read low 1.02 | locus YDR069C, strain doa4, active compounds read low 1.01 | locus YDR137W, strain rgp1, active compounds read low 1 | locus YDR159W, strain sac3, active compounds read low 1.04 | locus YDR195W, strain ref2 1.03 | locus YDR297W, strain sur2, active compounds read low 1.03 | locus YDR334W, strain swr1, active compounds read low 1.03 | locus YDR335W, strain msn5, active compounds read low 1.03 | locus YDR392W, strain spt3, active compounds read low 0.984 | locus YEL003W, strain gim4, active compounds read low 1.02 | locus YEL037C, strain rad23, active compounds read low 1.02 | locus YEL061C, strain CIN8 (second series), active compounds read low 1.02 | locus YER015W, strain faa2, active compounds read low 1.02 | locus YER016W, strain bim1, active compounds read low 1.02 | locus YER111C, strain swi4, active compounds read low 1.03 | locus YER155C, strain BEM2 (second series), active compounds read low 1.03 | locus YFR010W, strain ubp6, active compounds read low 1.03 | locus YGL167C, strain pmr1, active compounds read low 1.02 | locus YGL173C, strain kem1, active compounds read low 1.03 | locus YGL227W, strain vid30, active compounds read low 1.02 | locus YGL240W, strain doc1, active compounds read low 1.01 | locus YGL253W, strain hxk2, active compounds read low 1.03 | locus YHR013C, strain ard1, active compounds read low 1.03 | locus YHR027C, strain rpn1, active compounds read low 1.03 | locus YHR142W, strain chs7, active compounds read low 1.02 | locus YJL092W, strain hpr5, active compounds read low 1.03 | locus YJL095W, strain BCK1 (second series), active compounds read low 1.01 | locus YJL115W, strain asf1, active compounds read low 1.03 | locus YJL129C, strain trk1, active compounds read low 1.02 | locus YJL154C, strain vps35, active compounds read low 1.02 | locus YJL164C, strain tpk1, active compounds read low 1 | locus YJL166W, strain qcr8, active compounds read low 1.03 | locus YJL187C, strain SWE1, active compounds read low 1.01 | locus YKL160W, strain elf1, active compounds read low 1.01 | locus YKR026C, strain gcn3, active compounds read low 1.02 | locus YKR091W, strain srl3, active compounds read low 1.01 | locus YLL001W, strain dnm1, active compounds read low 1.02 | locus YLL026W, active compounds read low 1.02 | locus YLL041C, strain sdh2, active compounds read low 1.02 | locus YLR027C, strain aat2, active compounds read low 1.01 | locus YLR221C, strain rsa3, active compounds read low 1.03 | locus YLR258W, strain gsy2, active compounds read low 1.01 | locus YLR262C, strain YPT6 (second series), active compounds read low 1.04 | locus YLR320W, strain mms22, active compounds read low 1.01 | locus YLR342W, strain FKS1, active compounds read low 1.02 | locus YLR357W, strain rsc2, active compounds read low 1.06 | locus YLR370C, strain arc18, active compounds read low 1.02 | locus YLR384C, strain iki3, active compounds read low 1.02 | locus YML120C, strain ndi1, active compounds read low 1.01 | locus YMR058W, strain fet3, active compounds read low 1.04 | locus YMR125W, strain sto1, active compounds read low 1.02 | locus YMR129W, active compounds read low 1.01 | locus YMR205C, strain PFK2, active compounds read low 1.01 | locus YMR231W, strain pep5, active compounds read low 1.02 | locus YNL071W, strain lat1, active compounds read low 1.02 | locus YNL209W, strain ssb2, active compounds read low 1.01 | locus YNL248C, strain rpa49, active compounds read low 0.939 | locus YNL322C, strain KRE1 (second series), active compounds read low 1.03 | locus YNR049C, strain mso1, active compounds read low 1.01 | locus YOR001W, strain rrp6, active compounds read low 1.02 | locus YOR070C, strain gyp1, active compounds read low 1.03 | locus YOR080W, strain dia2, active compounds read low 1.02 | locus YOR083W, strain WHI5, active compounds read low 1 | locus YOR106W, strain vam3, active compounds read low 1.01 | locus YOR265W, strain rbl2, active compounds read low 1.01 | locus YOR270C, strain vph1, active compounds read low 1.02 | locus YOR290C, strain snf2, active compounds read low 0.986 | locus YPL051W, strain arl3, active compounds read low 1.01 | locus YPL078C, strain atp4, active compounds read low 1.01 | locus YPL106C, strain sse1, active compounds read low 1.01 | locus YPL240C, strain hsp82, active compounds read low 1.02
